# Laboratory results taken from the supplement of paper PMC3545927.
# Some of the results follow. No count for the full screen is at hand.
# B1: HC1713 (peptide)
# chain: CAMERCSQHLAGNASASA
# B2: FS-255 (peptide)
# chain: CAIPSRRPRFAGNASASA
# B3: FS-692 (peptide)
# chain: CAMLSRFGRFAGNASASA
# B4: FS-1749 (peptide)
# chain: CARLSRPDSGAGNASASA
# B5: FS-490 (peptide)
# chain: CARLSRFPRFAGNASASA
# B6: HC1386 (peptide)
# chain: CALRHHNLVYAGNASASA
# B7: HC697 (peptide)
# chain: CACINGVCWTAGNASASA
# B8: HC374 (peptide)
# chain: CALNCNDSLNAGNASASA
# B9: HC1351 (peptide)
# chain: CADAESYSSMAGNASASA
# B10: FS-510 (peptide)
# chain: CATPGDPKRTAGNASASA
# B11: FS-380 (peptide)
# chain: CASPGRHKRTAGNASASA
# B12: FS-172 (peptide)
# chain: CAISLRFKRTAGNASASA
# B13: FS-93 (peptide)
# chain: CASPGRSARPAGNASASA
# B14: FS-1102 (peptide)
# chain: CAVLGRKKRTAGNASASA
# B15: HC2270 (peptide)
# chain: CAVLEVVTSTAGNASASA
# B16: FS-1661 (peptide)
# chain: CAVLHRNKRTAGNASASA
# B17: FS-2855 (peptide)
# chain: CAVLRRDVITAGNASASA
# B18: HC1307 (peptide)
# chain: CAYNPPLVETAGNASASA
# B19: HC2290 (peptide)
# chain: CADVEVVTSTAGNASASA
# B20: HC1648 (peptide)
# chain: CAYSGGDIYHAGNASASA
# B21: HC1173 (peptide)
# chain: CAMHTRCHCGAGNASASA
# B22: HC704 (peptide)
# chain: CATRTIASPKAGNASASA
# B23: HC1170 (peptide)
# chain: CAWRVDGIMHAGNASASA
# B24: FS-991 (peptide)
# chain: CAELLRKKRTAGNASASA
# B25: HC1323 (peptide)
# chain: CAPPPRKKRTAGNASASA
# B26: FS-669 (peptide)
# chain: CAIRSGKKRTAGNASASA
# B27: FS-252 (peptide)
# chain: CAILSRAKRPAGNASASA
# B28: HC1319 (peptide)
# chain: CAPPPKSPPVAGNASASA
# B29: FS-1627 (peptide)
# chain: CAELGDDGRTAGNASASA
# B30: FS-479 (peptide)
# chain: CAQLLRKKRPAGNASASA
# B31: HC693 (peptide)
# chain: CAAAQTFLATAGNASASA
# B32: HC2480 (peptide)
# chain: CACTPCSAHLAGNASASA
# B33: HC469 (peptide)
# chain: CAHYPCTINYAGNASASA
# B34: HC1736 (peptide)
# chain: CAMEECSGHLAGNASASA
# B35: HC2008 (peptide)
# chain: CAVWCCSMSYAGNASASA
# B36: FS-234 (peptide)
# chain: CAEQRRRRRQAGNASASA
# B37: FS-787 (peptide)
# chain: CAGREERRRQAGNASASA
# B38: FS-1860 (peptide)
# chain: CARLRKCVEQAGNASASA
# B39: FS-181 (peptide)
# chain: CANMWRCPRQAGNASASA
# B40: FS-1623 (peptide)
# chain: CACLRRRRRQAGNASASA
# B41: FS-801 (peptide)
# chain: CAIFRRRPRQAGNASASA
# B42: FS-1415 (peptide)
# chain: CASPQRRRRQAGNASASA
# B43: FS-1012 (peptide)
# chain: CAIGGRFDRQAGNASASA
# Target: furin, P09958
# Sequence (P09958 whole entry): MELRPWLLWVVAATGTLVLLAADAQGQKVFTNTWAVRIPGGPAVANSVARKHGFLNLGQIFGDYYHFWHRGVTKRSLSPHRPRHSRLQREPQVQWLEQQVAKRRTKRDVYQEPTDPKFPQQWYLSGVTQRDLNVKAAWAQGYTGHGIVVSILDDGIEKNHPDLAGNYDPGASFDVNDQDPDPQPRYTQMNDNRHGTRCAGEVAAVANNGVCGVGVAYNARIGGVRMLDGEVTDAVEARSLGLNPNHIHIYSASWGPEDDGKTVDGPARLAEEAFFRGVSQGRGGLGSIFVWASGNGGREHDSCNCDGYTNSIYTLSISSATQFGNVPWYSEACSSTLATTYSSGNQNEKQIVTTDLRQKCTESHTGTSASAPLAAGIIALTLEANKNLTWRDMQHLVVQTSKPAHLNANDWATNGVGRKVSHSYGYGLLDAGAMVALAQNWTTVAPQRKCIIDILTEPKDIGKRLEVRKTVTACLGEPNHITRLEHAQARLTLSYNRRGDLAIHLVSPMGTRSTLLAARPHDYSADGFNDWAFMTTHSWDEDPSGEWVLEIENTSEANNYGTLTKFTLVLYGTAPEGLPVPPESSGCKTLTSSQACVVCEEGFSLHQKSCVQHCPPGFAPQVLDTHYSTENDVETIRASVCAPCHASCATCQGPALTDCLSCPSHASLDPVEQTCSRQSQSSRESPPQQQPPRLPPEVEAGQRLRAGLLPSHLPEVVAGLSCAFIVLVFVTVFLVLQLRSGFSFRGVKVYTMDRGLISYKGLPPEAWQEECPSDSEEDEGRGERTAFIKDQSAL
# Assay: furin cleavage Z-score vs untreated control; higher = more cleavage, active = 3.5 or more, inactive = 1 or less, 8 variable residues between constant flanks
# In short: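 Read counts from sequencing released DNA gave abundance for each bead-bound 8-mer peptide–cDNA fusion cut by purified furin over 7.5, 15 or 30 min. The cleavage Z-score compares log counts with furin-free reactions after lowess adjustment and median absolute deviation scaling.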
# 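Note: purified furin at 1:10 enzyme:substrate in 50 mM HEPES pH 7.5.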
Sequence,furin cleavage Z-score (7.5 min),furin cleavage Z-score (15 min),furin cleavage Z-score (30 min)
B1,1.58,0.689 (inactive),1.89
B2,5.86 (active),8 (active),9.09 (active)
B3,-0.109 (inactive),0.852 (inactive),3.08
B4,-0.794 (inactive),-0.615 (inactive),-0.815 (inactive)
B5,8.21 (active),11.2 (active),11.1 (active)
B6,1.49,0.243 (inactive),1.05
B7,-0.68 (inactive),-1.02 (inactive),-2.54 (inactive)
B8,-1.18 (inactive),-0.292 (inactive),-1.02 (inactive)
B9,1.28,0.832 (inactive),-0.308 (inactive)
B10,-0.0828 (inactive),0.23 (inactive),-0.487 (inactive)
B11,8.84 (active),8.17 (active),6.66 (active)
B12,7.22 (active),6.1 (active),6.83 (active)
B13,-1.18 (inactive),-1.19 (inactive),-1.31 (inactive)
B14,8.65 (active),9.15 (active),8.6 (active)
B15,0.137 (inactive),-0.489 (inactive),-0.471 (inactive)
B16,9.47 (active),9.94 (active),9.22 (active)
B17,0.181 (inactive),-1.21 (inactive),0.595 (inactive)
B18,-1.06 (inactive),-1.13 (inactive),-1.23 (inactive)
B19,1.98,0.479 (inactive),0.627 (inactive)
B20,-0.433 (inactive),-0.656 (inactive),-0.39 (inactive)
B21,-0.571 (inactive),-2.41 (inactive),-1.42 (inactive)
B22,1.03,0.625 (inactive),-0.793 (inactive)

Sequence,furin cleavage Z-score (7.5 min),furin cleavage Z-score (15 min),furin cleavage Z-score (30 min)
B23,1.37,0.67 (inactive),0.743 (inactive)
B24,5.51 (active),6.85 (active),6.38 (active)
B25,12.7 (active),14.5 (active),10.1 (active)
B26,-1.71 (inactive),-0.504 (inactive),-0.845 (inactive)
B27,0.222 (inactive),-1.38 (inactive),0.306 (inactive)
B28,-0.03 (inactive),-0.325 (inactive),0.671 (inactive)
B29,-0.885 (inactive),-0.821 (inactive),-0.581 (inactive)
B30,2.18,1.54,4.39 (active)
B31,-1.34 (inactive),-1.47 (inactive),-1.85 (inactive)
B32,2.02,1.15,0.414 (inactive)
B33,-0.918 (inactive),-0.579 (inactive),0.122 (inactive)
B34,-0.517 (inactive),-0.79 (inactive),1.12
B35,1.84,-0.334 (inactive),1.13
B36,8.68 (active),6.63 (active),6.29 (active)
B37,-0.438 (inactive),-0.529 (inactive),0.464 (inactive)
B38,-0.549 (inactive),0.53 (inactive),1.14
B39,1.61,-1.4 (inactive),-1.2 (inactive)
B40,8.28 (active),7.74 (active),5.47 (active)
B41,5.14 (active),4.22 (active),2.76
B42,7.36 (active),8.25 (active),6.4 (active)
B43,-1.34 (inactive),2.43,1.03
